# Compound activity as filed in PubChem.
# Sampled rows, rich in hits. Any-hit rate of the full collection: about 11%.
# HEK cytotox: cytotoxic compounds in HEK 293 cells | HEK 293 viability, ATP luminescence (CellTiter-Glo), 48-72 h | Potency, µM (titrated, usually from 115 µM), for inactives: at the highest dose activity change, negative = cytotoxicity, most hits filed as inhibitors | hit rate 6.6% among 94,000; further: nearly all actives have a fitted effect of over 60% in size
#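 Cytotoxicity was scored by loss of ATP-coupled luminescence (CellTiter-Glo) in HEK 293 cells. Compound treatment ran 48 or 72 hr at 37 degree Celsius, 5% CO2, 95% humidity.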
# hNpr1 antagonist: antagonists of human natriuretic peptide receptor Npr1; P16066; HEK293 hNpr1 GloSensor cGMP, ANP-stimulated luminescence; Potency, µM (doses to about 46.3 µM), inactives show top-dose activity change, negative = inhibition, hits mostly inhibitors; hit rate 1.6% among 76,000; calls by dose curve; further: nearly all actives have a fitted effect of over 60% in size
#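 Compound pre-incubated 30 min at room temperature on GloSensor-loaded HEK293 cells stably carrying hNpr1 and the pGS-40F cGMP biosensor. Stimulation uses hNppA at 0.1 nM final; luminescence is taken at baseline and 20 min post-agonist.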
# Luciferase inh: inhibitors of firefly (Photinus pyralis) luciferase; AID 1347043; hit rate 2.5% among 76,000; P08659; purified P. pyralis luciferase, luminescence, biochemical; Potency, µM (top dose mostly 115 µM), actives largely listed as inhibitors; further: nearly all actives have a fitted effect of over 65% in size
# Target sequence (P08659 whole entry, looked up): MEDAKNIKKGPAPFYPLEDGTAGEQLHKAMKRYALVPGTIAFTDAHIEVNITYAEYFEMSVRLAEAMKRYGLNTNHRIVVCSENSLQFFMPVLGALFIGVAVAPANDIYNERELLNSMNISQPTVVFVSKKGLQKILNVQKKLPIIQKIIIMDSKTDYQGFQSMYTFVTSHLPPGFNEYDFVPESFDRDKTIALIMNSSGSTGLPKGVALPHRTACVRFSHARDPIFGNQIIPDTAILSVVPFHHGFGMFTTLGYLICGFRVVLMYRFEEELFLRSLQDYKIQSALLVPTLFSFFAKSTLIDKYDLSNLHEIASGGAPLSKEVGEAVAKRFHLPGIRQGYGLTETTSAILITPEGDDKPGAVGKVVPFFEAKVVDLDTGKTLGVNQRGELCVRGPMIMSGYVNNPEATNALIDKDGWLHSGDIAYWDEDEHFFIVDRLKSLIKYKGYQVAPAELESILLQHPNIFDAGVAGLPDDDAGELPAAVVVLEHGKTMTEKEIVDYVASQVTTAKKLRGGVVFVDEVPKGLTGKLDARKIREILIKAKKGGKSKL
#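 Biochemical qHTS: compound (6-point titration) added to 10uM D-luciferin plus 10uM ATP in Tris acetate pH 7.5 buffer with Mg, Tween-20 and BSA, then purified enzyme at 10nM; light output imaged.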
# 3T3 cytotox: cytotoxic compounds in NIH 3T3 cells; NIH 3T3 viability, CellTiter-Glo ATP luminescence, 48-72 h; Potency, µM (series often up to 96.7 µM), for the others: at the highest dose activity change, negative = cytotoxicity, most hits filed as inhibitors; hit rate 4.3% among 94,000; AID 1345082; further: nearly all actives have a fitted effect of over 55% in size
#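 Viability of NIH 3T3 cells after 48 or 72 hr compound treatment at 37 °C was assessed by CellTiter-Glo, with luminescence imaged following a 10 min room-temperature step.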
# Numbers without * were called inactive; i = inactive; ? = inconclusive; . = not tested or not shown; [ ] = dose if it differs, or a comment. Unless noted, the call rests on the fitted dose curve; in most records, active means well fitted curve in the direction sought with a large enough effect; inconclusive means small, poorly fitted or top-dose-only effect, or another doubt; inactive means no such curve, though single readings can be large; an effect the other way counts as inactive or inconclusive. On the % scale 0 is the no-effect control and ±100 the full control effect; potency means the concentration at half of the fitted maximal effect.
SMILES,HEK cytotox,hNpr1 antagonist,Luciferase inh,3T3 cytotox
Cc1nn(-c2ccccc2)c2c1C(C)N(C1CCCN(C(=O)C3CC3)C1)C2=O (centres undefined),-1.7%,.,.,-10.9%
O=C(c1ccccc1F)N1CCC(C(=O)N2CCC(N3CCOCC3=O)CC2)CC1,i,.,.,0.2%
O=C(C1CCN(CC2CC2)CC1)N1CCC(c2nc3ncccc3[nH]2)CC1,i,.,.,-3.5%
CC1(C(=O)N2CCOc3c(O)cc(-c4cccc(Cl)c4)cc3C2)CCCO1 (centres undefined),44.7µM*,-22.7%,i,?
COc1ccccc1-c1ccc(CN2CCCCC2C(=O)NCc2ccc3c(c2)OCO3)cc1 (centres undefined),25.1µM*,.,.,?
COc1ccc(C(=O)NC[C@H]2Cn3c(-c4ccc(Cl)cc4)cnc3CO2)cc1,100µM*,?,?,?
CCOc1ccccc1C1NC(=O)N(CC(=O)Nc2cccc(Cl)c2)C2=C1C(=O)OC2 (centres undefined),35.5µM*,-21.7%,i,?
Cc1cccc(N2CCN(C(=O)c3ccc4c(c3)N(C(=O)c3ccccc3)CC4)CC2)c1C,28.2µM*,-23.1%,i,31.6µM*
O=C1NC2(CCN(Cc3ccccc3C(F)(F)F)CC2)Oc2ccccc21,39.8µM*,2.8%,i,?
COC(=O)CNC(=O)c1cn2cc(-c3ccc(OC)cc3)sc2n1,-23.7%[172 µM],.,.,?
Cc1nn2c(c1-c1ccccc1OCc1ccccc1)N(Cc1nccn1C)CCC2,100µM*,-24.5%[70.6 µM],i,?
O=C1CN(C(=O)OCc2ccccc2)CC(O)CN1Cc1ccc2c(c1)OCO2 (centres undefined),-25.9%,.,.,?
O=C1NC2(CCN(Cc3ccc(C(F)(F)F)cc3)CC2)COc2ccccc21,?,-18.0%,i,-12.2%
C[S+](=O)([O-])N1CCC(Cn2ccc3c(N4CCOCC4)nc(-c4ccccc4F)cc32)CC1,?,-6.8%,i,-33.1%
COCCN1CCC(C(=O)Nc2cccc(NC(=O)Cc3ccccc3)c2)C1 (centres undefined),2.9%,5.6%,i,-5.5%
O=C(c1ccccc1F)N1CCCC(C(=O)N2CCC(c3nc4ncccc4[nH]3)C2)C1 (centres undefined),i,.,.,-4.8%
CCOC(=O)C1CCN(C(=O)C2CCCN(c3cnn(C)c(=O)c3)C2)CC1 (centres undefined),-13.6%,-6.1%,i,-20.2%
Cc1nn(-c2ccccc2)c2c1C(C(C)C)N(C1CCCN(C(=O)C3CCCC3)C1)C2=O (centres undefined),-10.2%,.,.,-18.6%
O=C(NCC1CC1)C1CCCN1Cc1ccc(-c2cncnc2)cc1 (centres undefined),i,.,.,-4.6%
COc1ccc(CCNC(=O)c2noc(-c3ccccc3F)n2)cc1OC,31.6µM*,?,i,?
COc1ccc(-c2ccnc(-c3nnc(C)n3C(C)C)c2)cc1OC,-11.2%[172 µM],2.3%[70.6 µM],i,100µM*
O=C(c1ccc2c(c1)OCO2)N1CCCN(c2cc(-c3ccc(Cl)cc3)[nH]n2)CC1,?,-29.5%,i,?
Cc1csc(Nc2ccc3c(n2)CN(Cc2ccc(F)cc2)C(=O)CO3)n1,8.91µM*,?,i,?
FC(F)(F)c1ccc2c(c1)nc1n2[C@@H](CNC2CCC2)COC1,-13.6%[172 µM],-1.0%[70.6 µM],i,-4.2%[138 µM]
COCCOc1cc(C)c2c(c1C)C[C@H](C(C)C(=O)NCc1cccs1)CC2 (some centres undefined),50.1µM*,-12.6%[70.6 µM],i,?
SMILES,HEK cytotox,hNpr1 antagonist,Luciferase inh,3T3 cytotox
Cc1nc(-c2ccc(F)cc2)n(Cc2ccc(F)cc2F)c(=O)c1CCO,?,-0.9%,i,?
CCC(=O)N1CCC2(CC1)CC(N(Cc1ccccc1)C1CC1)CCO2 (centres undefined),-28.3%,-11.3%,i,2.3%
COc1cccc(-c2cc3c(=O)n(CCNC(=O)Cc4cccs4)ccn3n2)c1,?,-15.4%,15.8µM*,-27.7%
COC(=O)NCCNC(=O)c1cccc(-c2ccsc2)c1,-16.7%[172 µM],.,.,-15.8%[138 µM]
COc1cccc(CNC(=O)c2ccc3oc(-c4ccncc4)nc3c2)c1,-25.6%,.,.,-21.1%
CCOC(=O)N1CCC(=O)N(C)C[C@H]2COc3ccc(C)cc3[C@H]21,-20.3%,.,.,?
CN(C)c1ccc(Nc2ncncc2-c2nc(-c3ccccc3)no2)cc1,i,-4.3%,i,i
O=C(C1CCCC1)N1CC2(CCCN(Cc3ccc(Cl)cc3)C2)Cc2ccccc21 (centres undefined),39.8µM*,.,.,?
COc1ccc2nc([C@H]3CCN(Cc4ccccc4)C3)[nH]c2c1,?,-2.3%[70.6 µM],22.4µM*,?
COc1ccccc1CNC(=O)[C@@H]1Cc2c[nH]c3cccc(c23)[C@H](CC(C)C)N1,35.5µM*,-20.2%[70.6 µM],i,28.2µM*
Clc1ccc(-c2cnc3n2C[C@H](CNC2CCOCC2)OC3)cc1,?,-8.7%[70.6 µM],i,89.1µM*
COc1ccc(Nc2ccnc(N3CCC(C(=O)NC4CCCC4)CC3)n2)cc1,?,.,.,35.5µM*
CC(=O)NC1(C)CCCN(Cc2cc(-c3cccc(N(C)C)c3)cs2)C1 (centres undefined),63.1µM*,-0.8%[70.6 µM],70.8µM*,?
COc1ccccc1-c1ccc(C(=O)N2CCC(NC(=O)Nc3ccc(Cl)cc3)CC2)cc1,31.6µM*,.,.,?
C=CCN1C[C@@H]2C[C@@H](C(=O)NC)N(C(=O)CC(C)(C)C)c3cccc(c32)[S+]1(=O)[O-],-12.5%[57.5 µM],.,.,?
COc1cc2c(cc1OC)C(CNC(=O)c1ccc(C)cc1)N(C(=O)Nc1ccccc1F)CC2 (centres undefined),?,-1.0%,i,-8.9%
Cc1cccc(NC(=O)N2CCC(Cc3nncn3CC3CC3)CC2)c1,i,.,.,?
CN1CCC(Cn2ccc3c(N4CCOCC4)nc(-c4cccc5[nH]ccc45)cc32)CC1,63.1µM*,-0.5%[70.6 µM],i,35.5µM*
O=c1cc(N2CCOCC2)oc2c(-c3ccc(F)c(Cl)c3)nccc12,-11.6%[172 µM],4.2%[70.6 µM],i,17.8µM*
O=[S+]([O-])(NC1CCN(c2ccnc3ccnn23)C1)c1cccs1 (centres undefined),70.8µM*,.,.,?
CC(=O)NC1(C)CCN(Cc2ccc(-c3cccc(C(F)(F)F)c3)cc2)C1 (centres undefined),50.1µM*,-15.1%[70.6 µM],63.1µM*,44.7µM*
Cc1cccc(-c2cccc(CN3CCC(NC(=O)Nc4ccc(Cl)cc4)CC3)c2)c1,6.31µM*,.,.,11.2µM*
COc1cccc([S+](=O)([O-])N2CCC(N3C(=O)c4c(c(C)nn4-c4ccccc4)C3C)CC2)c1 (centres undefined),-24.7%,.,.,-13.3%
